From PubChem BioAssay
Unmarked numbers belong to inactive results. Calls of active or inactive are those of the source. Unless noted, no stated cut-off is given here; in the data, active means inhibition above about 30%; inactive means the rest.

How the values were obtained:
[1] = target: Nuclear receptor coactivator 3 (Homo sapiens) (UniProt Q9Y6Q9); assay: SRC3 coactivator transcriptional activity inhibitors, confirmation, cell-based, luminescence, quadruplicate (AID 588792;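 active means mean inhibition over 43.08%, the solvent-only control mean plus 3 SD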;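 further: 0% = DMSO treated cells and 100% = gossypol at 36 µM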); conditions: HEK293 GAL4-SRC3 luciferase reporter, at 3.6 µM, hits give high values
Chain of Nuclear receptor coactivator 3 (Homo sapiens) (Q9Y6Q9 whole entry, looked up, the tested form may be a part): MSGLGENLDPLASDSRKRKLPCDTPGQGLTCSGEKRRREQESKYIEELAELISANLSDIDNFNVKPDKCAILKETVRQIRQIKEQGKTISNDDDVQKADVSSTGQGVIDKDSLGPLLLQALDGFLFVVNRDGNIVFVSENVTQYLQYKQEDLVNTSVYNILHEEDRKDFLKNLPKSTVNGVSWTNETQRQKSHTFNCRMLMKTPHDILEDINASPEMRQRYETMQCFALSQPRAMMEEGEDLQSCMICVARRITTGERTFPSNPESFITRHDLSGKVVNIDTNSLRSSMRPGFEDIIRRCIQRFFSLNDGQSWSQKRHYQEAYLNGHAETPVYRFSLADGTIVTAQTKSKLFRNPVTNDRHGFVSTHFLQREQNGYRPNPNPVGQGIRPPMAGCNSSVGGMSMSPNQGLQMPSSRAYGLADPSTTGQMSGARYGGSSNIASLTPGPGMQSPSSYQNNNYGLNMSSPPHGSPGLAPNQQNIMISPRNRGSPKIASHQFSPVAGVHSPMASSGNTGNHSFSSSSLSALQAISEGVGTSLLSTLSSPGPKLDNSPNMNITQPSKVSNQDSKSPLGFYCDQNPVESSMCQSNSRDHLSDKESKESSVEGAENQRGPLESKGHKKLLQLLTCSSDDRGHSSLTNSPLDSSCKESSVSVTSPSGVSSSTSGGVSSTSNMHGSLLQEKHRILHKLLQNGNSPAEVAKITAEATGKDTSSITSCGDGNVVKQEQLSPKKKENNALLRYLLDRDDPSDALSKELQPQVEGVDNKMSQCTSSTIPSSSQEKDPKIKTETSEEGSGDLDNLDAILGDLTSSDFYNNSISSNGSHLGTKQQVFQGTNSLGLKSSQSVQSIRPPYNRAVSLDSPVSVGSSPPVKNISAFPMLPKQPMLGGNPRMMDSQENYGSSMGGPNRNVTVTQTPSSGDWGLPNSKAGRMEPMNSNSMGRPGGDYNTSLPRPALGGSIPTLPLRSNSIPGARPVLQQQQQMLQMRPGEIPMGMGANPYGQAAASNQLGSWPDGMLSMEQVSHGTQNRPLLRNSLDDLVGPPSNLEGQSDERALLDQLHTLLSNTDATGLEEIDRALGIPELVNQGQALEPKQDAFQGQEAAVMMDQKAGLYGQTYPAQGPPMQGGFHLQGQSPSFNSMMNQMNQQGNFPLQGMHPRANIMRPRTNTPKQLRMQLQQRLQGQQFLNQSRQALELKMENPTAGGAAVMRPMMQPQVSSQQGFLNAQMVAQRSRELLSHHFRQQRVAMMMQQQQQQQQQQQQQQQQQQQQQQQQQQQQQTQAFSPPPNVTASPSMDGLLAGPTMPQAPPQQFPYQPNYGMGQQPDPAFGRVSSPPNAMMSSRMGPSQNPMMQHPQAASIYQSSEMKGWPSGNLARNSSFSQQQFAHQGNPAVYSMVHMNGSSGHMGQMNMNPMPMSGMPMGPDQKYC

[2] = tested on: transactivating tegument protein VP16 (Human herpesvirus 1), Gal4-VP16 luciferase reporter; assay: VP16 transactivation inhibitors, counter-screen for SRC3 inhibitor project, cell-based, luminescence, high throughput (AID 588794); conditions: mammalian cells, VP16-driven luciferase reporter luminescence; at 3.6 µM; hits give high values
[3] = target: Nuclear receptor coactivator 1 (Homo sapiens) (UniProt Q15788); assay: SRC1 coactivator transcriptional activity inhibitors, confirmation, cell-based, luminescence, quadruplicate (AID 588820;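 active means mean inhibition above 46.68%, the untreated control wells mean plus 3 SD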;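 further: 0% = DMSO wells and 100% = gossypol 36 µM treated wells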); conditions: HEK293 GAL4-SRC1 luciferase reporter, at 3.6 µM, hits give high values
Chain of Nuclear receptor coactivator 1 (Homo sapiens) (Q15788 whole entry, looked up, the tested form may be a part): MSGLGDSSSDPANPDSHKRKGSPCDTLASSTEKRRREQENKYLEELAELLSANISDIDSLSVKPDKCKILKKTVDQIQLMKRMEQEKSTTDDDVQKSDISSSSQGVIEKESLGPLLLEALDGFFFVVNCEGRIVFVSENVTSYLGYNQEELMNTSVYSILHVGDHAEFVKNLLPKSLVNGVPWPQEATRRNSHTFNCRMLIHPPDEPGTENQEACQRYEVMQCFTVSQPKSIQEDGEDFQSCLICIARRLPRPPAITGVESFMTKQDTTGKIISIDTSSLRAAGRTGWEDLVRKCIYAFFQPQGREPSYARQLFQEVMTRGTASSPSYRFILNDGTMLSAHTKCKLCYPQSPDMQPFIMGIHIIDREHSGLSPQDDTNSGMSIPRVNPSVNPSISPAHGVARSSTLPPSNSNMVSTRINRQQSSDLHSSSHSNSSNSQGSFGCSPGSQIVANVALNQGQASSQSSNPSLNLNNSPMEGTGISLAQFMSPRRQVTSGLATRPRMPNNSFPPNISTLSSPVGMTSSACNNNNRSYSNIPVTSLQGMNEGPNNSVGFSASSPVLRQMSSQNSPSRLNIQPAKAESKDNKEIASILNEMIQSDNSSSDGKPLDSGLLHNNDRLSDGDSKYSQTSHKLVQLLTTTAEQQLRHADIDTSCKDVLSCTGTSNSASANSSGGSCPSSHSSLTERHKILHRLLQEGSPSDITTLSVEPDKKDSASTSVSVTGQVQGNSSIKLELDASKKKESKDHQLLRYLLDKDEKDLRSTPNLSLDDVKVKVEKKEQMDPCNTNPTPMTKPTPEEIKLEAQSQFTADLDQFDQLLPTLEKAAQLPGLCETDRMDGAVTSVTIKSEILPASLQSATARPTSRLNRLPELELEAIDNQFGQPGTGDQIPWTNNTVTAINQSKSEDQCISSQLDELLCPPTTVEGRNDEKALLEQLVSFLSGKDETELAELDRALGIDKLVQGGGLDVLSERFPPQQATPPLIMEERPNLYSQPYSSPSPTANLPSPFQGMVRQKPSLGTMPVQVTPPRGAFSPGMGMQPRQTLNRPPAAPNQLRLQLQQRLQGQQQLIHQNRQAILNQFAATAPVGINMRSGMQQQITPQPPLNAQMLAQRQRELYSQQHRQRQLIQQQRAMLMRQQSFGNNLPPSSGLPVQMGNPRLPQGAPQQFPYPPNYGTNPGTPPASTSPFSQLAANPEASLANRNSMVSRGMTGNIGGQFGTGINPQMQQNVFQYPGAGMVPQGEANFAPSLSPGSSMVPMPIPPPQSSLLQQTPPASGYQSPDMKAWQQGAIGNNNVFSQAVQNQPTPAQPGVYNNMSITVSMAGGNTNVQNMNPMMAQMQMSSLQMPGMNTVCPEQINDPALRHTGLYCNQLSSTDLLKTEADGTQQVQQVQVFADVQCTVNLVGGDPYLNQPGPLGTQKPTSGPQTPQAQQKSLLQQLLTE

[4] = VP16 transactivation inhibitors, counter-screen for SRC1 inhibitor project, cell-based, luminescence, high throughput (AID 588824; in the data active means inhibition above about 25%); conditions: cell-based VP16 transactivation luciferase luminescence; at 3.6 µM; hits give high values

| Compound | inhibition [1] | inhibition [2] | inhibition [3] | inhibition [4] |
| --- | --- | --- | --- | --- |
| O=C(N/N=C/c1cc(Br)ccc1O)c1ccncc1 | 23.8% | 34.2% (active) | 26.4% | 39.9% (active) |
| CN(C)/C=C/C(=O)c1ccc2noc(-c3ccccc3)c2c1 | 55.5% (active) | 28.1% | 41.3% | 33.7% (active) |
| COc1cccc2c1C(=N)c1c(O)c3c(c(O)c1C2=O)CC(O)(C(C)=O)CC3OC1CC(N)C(O)C(C)O1 (stereo not given) | 41.9% | -33.3% | 26.9% | -29.4% |
| Cc1cccc[n+]1CC(=O)/C=C1\N(C)c2ccccc2C1(C)C | 8.01% | 20.6% | -9.04% | 23.5% |
| CCOC(=O)c1c(C)n(C)c2ccc(OC)c(NC(=O)c3cccs3)c12 | 22.9% | 35.7% (active) | 41.6% | 44.5% (active) |
| Cc1ccc2nc(-c3ccncc3)c(NC3CCCC3)n2c1 | 38.8% | 29.2% | 27.3% | 25.7% (active) |
| Cc1cc(C)nc(SCC(=O)Nc2ccnc3ccccc23)n1 | 12.2% | 36.5% (active) | -7.31% | 31.7% (active) |
| CC(C)c1ccc(-c2nnn(CCC(=O)O)n2)cc1 | 52.2% (active) | 46.8% (active) | 41.3% | 37.5% (active) |
| COc1ccc(OC)c(/C=C/c2ccnc3ccccc23)c1 | 19.1% | 54.2% (active) | 34.5% | 53.7% (active) |
| O=C(N/N=C/c1ccccc1O)/C(=C/c1ccccc1)CCO | 16.7% | 18.1% | 20% | 19.2% |
| CC(C)(C)S(=O)N1Cc2cc(C(=O)NCC(F)(F)F)nc(-c3cccc(-c4cccc(F)c4)c3)c2[C@@H]1CCO (stereo not given in full) | 10.3% | 2.05% | -14.2% | -2.6% |
| CC1CCN(c2nc3ccc(C(=O)O)cc3s2)CC1 | 10.7% | -7.13% | -48.3% | -1.81% |
| O=C(Nc1ccc(N2CCN(C(=O)c3ccccc3F)CC2)cc1)c1cncc(Br)c1 | 64.7% (active) | 37.8% (active) | 34.5% | 48% (active) |
| COc1ccc(Nc2ncnc3ccc(Br)cc23)cc1OC | 61.3% (active) | 40.6% (active) | 50.7% (active) | 42.2% (active) |
| CCOC(=O)CC(=O)CSc1nccc(-c2cccnc2)n1 | 37.5% | 15.3% | 16.4% | 10.1% |
| Cc1ccc2c(C)nc(Nc3nc(CSc4nc5ccccc5[nH]4)cc(=O)[nH]3)nc2c1 | 12.4% | 16.1% | -14.6% | 17.5% |
| Cc1ccc(NC(=O)c2cc3ccccc3oc2=O)cc1S(=O)(=O)N(C)C | 82.9% (active) | 78.5% (active) | 67% (active) | 63.7% (active) |
| CCN(CC)CCC(=O)Nc1cccc2c1C(=O)c1ccccc1C2=O | -12.3% | 21.1% | 8.87% | 25.7% (active) |
| Cc1ccc(C)c(N2CCN(C(=O)C34CC5CC(C3)CC(n3nnc(C)n3)(C5)C4)CC2)c1 | 3.92% | 29.6% (active) |  |  |
| CC(=O)Nc1cccc(C(=O)/C=C/c2ccc(F)cc2)c1 | 1.7% | 2.15% |  |  |
| O=C(c1ccc(S(=O)(=O)Nc2cccc(C(F)(F)F)c2)cc1)N1CCC1 | -2.7% | -5.66% |  |  |
| COc1ccc(O)c(/C=N/NC(=O)c2c(C)nnn2-c2nonc2N)c1 | 25.4% | 19.7% | 14.4% | 12% |
| Clc1ccc(-c2csc3ncnc(NCCN4CCOCC4)c23)cc1 | 32.2% | 25.3% | 46.6% | 31.8% (active) |
| Cc1ccc(C(=O)NCCn2cc(SCC(=O)Nc3nnc(C)s3)c3ccccc32)cc1 | 18.6% | 4.22% | -32.5% | -0.04% |
| O=C(N/N=C\c1c(O)ccc2ccccc12)c1cncc(Br)c1 | 83% (active) | 84% (active) | 77.7% (active) | 80.5% (active) |
| Cn1c(/C=C/c2ccc(Cl)cc2Cl)c([N+](=O)[O-])c(=O)n(C)c1=O | 62.2% (active) | 51.5% (active) | 47.2% (active) | 56.3% (active) |
| Fc1ccc(CSc2nnc(-c3ccncc3)o2)cc1 | 53.9% (active) | 22.7% | 29.9% | 19.3% |

| Compound | inhibition [1] | inhibition [2] | inhibition [3] | inhibition [4] |
| --- | --- | --- | --- | --- |
| CCOC(=O)C(=Cc1ccccc1OC)C(=O)OCC | 27.3% | 25.4% | 9.25% | 22.2% |
| Cc1ccc(C(=O)O/N=C(\N)c2ccccc2)c(Cl)c1 | -11.9% | -35.4% | -120% | -64.6% |
| Nc1nccc(-c2ccc(-n3cnc4ccccc43)cc2)n1 | 56.7% (active) | 27.4% | 57.7% (active) | 26.3% (active) |
| Cc1ccc(NC(=O)C2CCN(c3ncnc4sc(C)c(C)c34)CC2)cc1S(=O)(=O)N(C)C | 10.3% | 12.1% | 17.6% | 1.39% |
| Cc1ccc2nc(NNC(=O)c3ccc(S(=O)(=O)N4CCc5ccccc5C4)cc3)sc2c1 | 41.8% | 46.4% (active) | 45% | 50% (active) |
| Nc1ccc(Cn2ccc3c4c(N)nc(N)nc4ccc32)cc1 | 66.1% (active) | 32% (active) | 67.7% (active) | 36.9% (active) |
| COc1ccc(-c2csc(NC(=O)C3CCN(c4ncnc5sc(C)c(C)c45)CC3)n2)cc1OC | 24.1% | 58.1% (active) | 23.8% | 52.6% (active) |
| O=C(CCSc1nc2ccccc2s1)N/N=C/c1c(O)ccc2ccccc12 | 20.2% | 23.7% | 36% | 32% (active) |
| Nc1nc(/C=C/c2cccnc2)nc(-c2ccccc2O)n1 | -12.6% | 0.59% | -16.8% | 14.2% |
| O=C(NNC1=Nc2cccc3cccc1c23)c1ccccc1Br | 19.4% | 22.2% | 14.2% | 17.2% |
| COc1ccc(-c2csc3ncnc(NCCCO)c23)cc1 | 66.3% (active) | 46.3% (active) | 50.2% (active) | 49.8% (active) |
| Cc1nnsc1C(=O)N/N=C/c1ccc2ccccc2c1O | 84.2% (active) | 71.3% (active) | 75% (active) | 69.8% (active) |
| COc1cc(/C=N/NC(=Nc2ccc(C)cc2)c2nc3ccccc3s2)ccc1O | 35.6% | 9.45% | 11.4% | -38% |
| CC(=O)c1c(C)n(-c2ccccc2)c2ccc(O)cc12 | 50.6% (active) | 41.6% (active) | 44.7% | 37.9% (active) |
| Cc1ccccc1-c1cc(C(=O)Nc2sc(C(=O)OC(C)C)c(C)c2C#N)c2ccccc2n1 | 31.8% | 50.9% (active) | 37.2% | 40.9% (active) |
| CC(=O)NC(c1ccc(C)cc1)c1cc(Cl)c2cccnc2c1O (stereo not given) | 26.4% | 22.3% | 36.4% | 29.6% (active) |
| Fc1ccc(NC(=S)NNc2ncc(C(F)(F)F)cc2Cl)c(F)c1 | 4.99% | 23% | 15.9% | 29.1% (active) |
| CCCS(=O)(=O)Nc1ccc(Nc2c3ccccc3nc3ccccc23)c(OC)c1 | 64.2% (active) | 17.1% | 56.8% (active) | 2.6% |
| COc1ccc(C(=O)Cn2c(C(C)=O)nc3ccccc32)cc1 | -0.47% | -3.82% | -13.6% | -8.2% |
| CCC(=O)Nc1cc2nn(-c3ccc(C)cc3)nc2cc1C | -6% | -33.2% | -102% | -68% |
| c1ccc2c(-c3cncc4ccccc34)cncc2c1 | 31.4% | 32.7% (active) | 36.4% | 28% (active) |
| Cc1c(Cl)c([N+](=O)[O-])nn1Cc1ccc(C(=O)N/N=C\c2cc(Cl)ccc2O)o1 | 57.4% (active) | 48.7% (active) | 55.5% (active) | 52.9% (active) |
| COc1ccc(-c2c[n+]3c(n2-c2ccccc2)CCCCC3)cc1 | 43.4% (active) | 39.6% (active) | 17.3% | 30.1% (active) |
| O=C(N/N=C/c1ccc(O)cc1O)/C(=C/c1ccccc1)CCO | 22.1% | 20.7% | 31.7% | 24% |
| CC(=O)N(C)C1=C(N2CCOCC2)C(=O)c2ccccc2C1=O | -0.07% | 35.7% (active) | 14.2% | 21.9% |
| COc1cccc(/C=N/NC(=O)C(=O)Nc2ccccc2OC(F)(F)C(F)F)c1O | 36.3% | 38% (active) | 33.3% | 23.4% |
| COC1C(OC(=O)/C=C/C=C/C=C/C=C/C(=O)O)CCC2(CO2)C1C1(C)OC1CC=C(C)C (stereo not given) (tested in a mixture with another compound) | 17.6% | 20.7% | 9.4% | 20.7% |
